Inconclusive results are not listed. Calls follow the shape of the dose curve; as a rule, active = well fitted curve in either direction with a large enough effect (not every such curve was filed as active); inconclusive = small, poorly fitted or top-dose-only effect, or another doubt; inactive = flat fitted curve, though single readings scatter.
Experiment: AP1 Signaling Pathway (AID 357)
Conditions: ME-180 (cervical carcinoma) AP-1-bla reporter, EGF-induced, beta-lactamase ratio, 5 h; at 17.2 µM (top of the series) unless noted
Procedure, shortened: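 AP-1-bla ME-180 cells with beta-lactamase reporter under AP-1 response element, stimulated with EC50 EGF; compounds titrated, 5 hours at 37 degrees Celsius. CCF4 read at 460/530 nm ratio; positive and negative modulators judged by AC50.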
% is scaled to controls: 0 for no effect and ±100 for the full control effect.

Activity change, negative = inhibition, inactive:
Cc1cccc(OCCN2CSC(=S)N(C)C2)c1 -16.7%, Cc1c(C)c2cc(Cl)c(O)c(CN3CCCC(C)C3)c2oc1=O (stereo not given) 14.1%, C=CCn1c(SCC#N)nc2c(c1=O)C(C)(C)Cc1ccccc1-2 -2.85%, COc1ccc2c(c1OC)C(=O)N1c3ccccc3C(=O)N(c3ccccc3F)C21 (stereo not given) -4.99%, COc1cc([C@@H]2[C@H]3CNCC=C3C(C#N)=C(N)C2(C#N)C#N)ccc1OC(C)C 14%, Fc1ccccc1-c1nc(NCCCN2CCOCC2)c2ccccc2n1 0.19%, COc1cccc(-c2nc(N3CCC(C)CC3)c3ccccc3n2)c1O 16.6%, CCOc1cccc(-c2nnc3sc(-c4cc(OC)c(OC)c(OC)c4)nn23)c1 3.58%, Cc1cc(Cn2ccnc2)c(C)cc1Cn1ccnc1 0.168%, COCc1[nH]nc2c1C(c1ccc(OC)cc1)C(C#N)=C(N)O2 (stereo not given) 2.89%, Cc1nnc(NCc2n[nH]c(=O)c3ccccc23)c2ccccc12 29.7%, Cn1c(Cl)cnc1C1CC(=O)c2cc(Cl)ccc2O1 (stereo not given) 14.1%, CN(C)CCCOC(=O)c1ccc(Cl)cc1Cl 13.3%, CN1CCN(CCC(=O)N2c3ccccc3Sc3ccc(Cl)cc32)CC1 12.7%, Cc1cc2c(c(=O)n1Cc1ccccn1)C(c1ccc3c(c1)OCO3)C(C#N)=C(N)O2 (stereo not given) -7.52%, COCCCn1cnc2c(c1=O)c1nc3ccccc3nc1n2CCc1ccccc1 -15.7%, CCN(CC)C(=O)CSc1nc2ccccc2c(=O)n1CC1CCCCC1 -21.3%, O=C(CSc1nc2ccccc2c(=O)n1CC1CCCCC1)N1CCOCC1 -23.4%, CC1(C)Cc2c(C#N)c(SCC(=O)c3ccccc3)nc(N3CCCC3)c2CO1 24.5%, CCOC(=O)C(C)Sc1nc(-c2cccs2)ccc1C#N (stereo not given) 7.21%, C=CCSc1nnc2n(-c3ccccc3OC)c(=O)c3c4c(sc3n12)CCC4 7%, C=C(C)CSc1nnc2n(C)c(=O)c3c4c(sc3n12)CCC4 -2.43%, CC(NC(=O)OC(C)(C)C)C(=O)Oc1ccc2ccc(=O)oc2c1 (stereo not given) 24.1%, CCSc1nc2sc3c(c2c2nnc(SCC(=O)NCc4ccco4)n12)CCCC3 -11.8%, Cc1ccc(N2C(=O)CC(N(O)C3CC(=O)N(c4ccc(C)cc4)C3=O)C2=O)cc1 (stereo not given) -20.5%, O=C(O)CC(NCc1ccco1)C(=O)OCC1CCCO1 (stereo not given) 11.5%, C=C1c2cc(OC)ccc2NC(=O)N1CC 13.3%, COc1ccc(S(=O)(=O)N2CCC(N3CCCCC3)CC2)cc1 7.98%, CCOC(=O)c1[nH]c2cc(OC)c(OC)cc2c1NC(=O)C(C)N1CCN(Cc2ccccc2)CC1 (stereo not given) -21.5%, C[C@]12CC[C@@H]3c4ccc(O)cc4CC[C@H]3[C@@H]1CC[C@@H]2OC(=O)CCC(=O)O -5.44%, CCC(=O)Oc1ccc(C(CC)C(CC)c2ccc(OC(=O)CC)cc2)cc1 (stereo not given) -8.93%, CCSc1nnc(NC(=O)C(C(F)(F)F)C(F)(F)F)s1 -16.3%, CCN(CC)CCCn1c(C)cc2c(c1=O)C(c1cccc(Cl)c1)C(C#N)=C(N)O2 (stereo not given) -4.22%, COCCNC(=O)c1c(N)n(/N=C/c2cccs2)c2nc3ccccc3nc12 -0.395%, COc1ccc(CSc2nnc3n(C)c(=O)c4c5c(sc4n23)CCCC5)cc1 -2.6%, Cc1cccn2c(=O)c3cc(C(N)=S)c(=N)n(CCCOC(C)C)c3nc12 -0.111%, NC(Cc1ccc(Oc2ccc(O)cc2)cc1)C(=O)O (stereo not given) -2.36%, CCCCNC(=O)c1c(N)n(/N=C/c2cccnc2)c2nc3ccccc3nc12 -12%, COC(=O)CSc1nc(-c2cccs2)ccc1C#N -2.59%, CCCCNC(=O)N(C)c1nncnc1C(=O)NC 16.6%

From PubChem BioAssay (NCATS)
